For one experiment, the system named is Klebsiella pneumoniae. Particulars: Concentration 20 uM; ASSAY_TEST Inhibition of Bacterial Growth; detection method Absorption (OD600); MEDIA CAMHB; plate type 384well; NBS; CORNING #3640; time 18 hr.
The test system of another experiment is Candida albicans. As to conditions: 20 µM.
In a further experiment the test system is Cryptococcus neoformans. Particulars: Concentration 20 uM; ASSAY_TEST Inhibition of Fungal Growth; detection method Resazurin; Absorption (OD600-OD570); plate type 384well; NBS; CORNING #3640.

This is an account of results in ChEMBL document CHEMBL4513149, “CO-ADD screening of MMV (CH) - MMV compounds” (2021).

Molecules are shown by their SMILES. Results with a measured potency or affinity are listed apart.

Take `Cc1nn2c(O)c3c(nc2c1-c1ccc(F)cc1)CCCC3`: the Inhibition in the experiment on Klebsiella pneumoniae was 11.6%; with Candida albicans it was 3.69%; in the experiment with Cryptococcus neoformans, -6.74%.

As to `CC(C)(C)n1nc(Cc2cccc3ccccc23)c2c(N)ncnc21`, the Inhibition in the experiment with Klebsiella pneumoniae is 2.54%; in the experiment with Candida albicans, 3.16%; in the experiment with Cryptococcus neoformans, -9.17%.

For `CC(=O)O.CC(=O)O.Nc1ncnc2c1ncn2[C@@H]1O[C@H](COS(=O)(=O)NC(=O)c2ccccc2O)[C@@H](O)[C@H]1O`, the values for the Inhibition in the experiment on Klebsiella pneumoniae, with Candida albicans and with Cryptococcus neoformans were 14.67%, 1.66% and -8.69%, respectively.

In the case of `Cc1cc(NCC(C)C)c2[nH]nc(-c3ccccc3)c2n1`, the figures for the Inhibition in the experiment on Klebsiella pneumoniae, in the experiment on Candida albicans and in the experiment on Cryptococcus neoformans were 16.32%, 0.11% and -5.87%, respectively.

In the case of `N=C(N)c1ccc(-c2cc(-c3ccccc3)on2)cc1`, the Inhibition was 18.39% in the experiment with Klebsiella pneumoniae, 3.34% in the experiment with Candida albicans and -9.38% in the experiment on Cryptococcus neoformans.

For the compound `CCCCc1ccc(NC(=O)Nc2ccc(O[C@H]3CCCC[C@@H]3N(C)c3ccccc3)c(F)c2)cc1`, the Inhibition in the experiment with Klebsiella pneumoniae was 12.88%; with Candida albicans, 1.16%; in the experiment on Cryptococcus neoformans, -1.2%.

As for `FC(F)(F)c1nnc2ccc(Cl)nn12`, the Inhibition was 7.1% in the experiment on Klebsiella pneumoniae, 2.55% with Candida albicans and 2.75% with Cryptococcus neoformans.

In the case of `Cl.NCCCC(N)(C(=O)O)C(F)F.O` (stereo unspecified) [EFLORNITHINE HYDROCHLORIDE], the Inhibition with Klebsiella pneumoniae was 11.19%; in the experiment on Candida albicans, 2.7%; with Cryptococcus neoformans, -9.22%.

In the case of `Cc1nnc(NCc2cccc(Cl)c2)c2ccccc12`, the Inhibition was 13.85% in the experiment on Klebsiella pneumoniae, 3.34% in the experiment on Candida albicans and -11.95% in the experiment on Cryptococcus neoformans.

Regarding `CCOC(=O)c1cc(-c2csc(Nc3c(C)cc(C)cc3C)n2)on1`, the Inhibition in the experiment with Klebsiella pneumoniae was 16.59%; in the experiment with Candida albicans it was 2.27%; in the experiment with Cryptococcus neoformans, -12.46%.

With `O=C(NCCc1ccn(-c2ccccc2)n1)C1CCCCC1`, the Inhibition with Klebsiella pneumoniae is 6.33%; in the experiment with Candida albicans, 3.92%; in the experiment with Cryptococcus neoformans it was -9.22%.

Consider `Cc1ccccc1CN1CCC(O)(c2ccc(Cl)c(C(F)(F)F)c2)CC1`, for which the Inhibition was 11.69% in the experiment on Klebsiella pneumoniae, 3.22% in the experiment with Candida albicans and -6.41% with Cryptococcus neoformans.
